Reference: the supplement of paper PMC10127200
Where a name gives a salt, the structure may show the parent alone.

test system: 786-O; experiment: Euclidean distance of Cell Painting phenotypic profile (signed KS, 77 features) to DMSO centroid (dimensionless distance); 5 or 10 uM (library dependent); higher = stronger phenotypic change vs DMSO (phenoactivity); conditions: 48 h
Method in brief: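 Five cancer lines and a healthy fibroblast line received library compounds at 10 or 5 uM (library-dependent, 0.1% DMSO final) for 48 h. Stained cells were imaged confocally at 20X (9 fields/well). Harmony extracted 77 features, each scored as a signed Kolmogorov-Smirnov statistic against same-plate vehicle wells. Profiles were plate-position corrected, correlation-weighted and replicate-averaged at the top dose. Phenoactivity is the Euclidean distance from each profile to the median vehicle profile.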

How did the Euclidean distance turn out when `COc1ccc(-c2ccc3c(N4CCOC[C@@H]4C)nc(N4CCOC[C@@H]4C)nc3n2)cc1CO` was run?
The Euclidean distance was 4.

With `CC(C)(C)Cn1c(N)nc2ccc(-c3[nH]c(C(C)(C)C)nc3-c3ccc(F)cc3)nc21` as the compound, how does the Euclidean distance read?
Its Euclidean distance is 4.34.

With `CCN1CCN(C(=O)N[C@@H](C(=O)N[C@@H]2C(=O)N3[C@@H]2SC(C)(C)[C@@H]3C(=O)O)c2ccccc2)C(=O)C1=O` [Piperacillin Sodium] as the compound, how does the Euclidean distance read?
Its Euclidean distance is 1.11.

For `COc1cc(N2CCC(N3CCN(C)CC3)CC2)ccc1Nc1ncc(Cl)c(Nc2ccccc2S(=O)(=O)C(C)C)n1`, which Euclidean distance is on record?
Its Euclidean distance is 2.54.

`OC1CN(CCCOCCc2ccc3sccc3c2)C1` [Edonerpic maleate] was tested. Which Euclidean distance did it give?
Its Euclidean distance is 0.947.

`c1cc(CN2CCCNCCNCCCNCC2)ccc1CN1CCCNCCNCCCNCC1` [Plerixafor 8HCl (AMD3100 8HCl)] was tested. Which Euclidean distance did it give?
Its Euclidean distance is 1.37.

How did the Euclidean distance turn out when `COc1cc(C(=O)OCCCCNC(=N)N)cc(OC)c1O` [Leonurine] was run?
The Euclidean distance was 1.19.

`C[C@H](Cn1cnc2c(N)ncnc21)OCP(=O)(O)O` [Tenofovir] was tested. Which Euclidean distance did it give?
The Euclidean distance was 1.59.

For `NC(=O)[C@@H]1CSSCCC(=O)N[C@@H](CCCCN=C(N)N)C(=O)NCC(=O)N[C@@H](CC(=O)O)C(=O)N[C@@H](Cc2c[nH]c3ccccc23)C(=O)N2CCC[C@H]2C(=O)N1` [Eptifibatide Acetate], which Euclidean distance is on record?
The Euclidean distance was 1.66.

Which Euclidean distance does the source give for `CC[C@H](NC(=O)[C@H](C)NC)C(=O)N1C[C@@H](O)C[C@H]1Cc1c(-c2[nH]c3cc(F)ccc3c2C[C@@H]2C[C@H](O)CN2C(=O)[C@H](CC)NC(=O)[C@H](C)NC)[nH]c2cc(F)ccc12` [Birinapant] here?
The Euclidean distance was 1.15.
